Here are results for eleven compounds from ChEMBL document CHEMBL3988442, “University of Dundee, Small-Polar-MMV Screening Library” (2021).

For some of these results: Entries with a potency or affinity are not part of this list.

What all share (parameters): scale not given: direction of the effect not stated beside the values
Assay [1] has as its target Protein translocase subunit SecA (Escherichia coli (strain K12)) (UniProt P10408). Nature of the assay: Assay to Identify E. coli SecA ATPase Inhibitors. As to conditions: 30 µM. The format is functional.
For assay [2], the target named is T1, Ubiquitin-activating enzyme e1, putative (Leishmania donovani (strain BPK282A1)) (UniProt E9BSI1).
T1 sequence (whole entry): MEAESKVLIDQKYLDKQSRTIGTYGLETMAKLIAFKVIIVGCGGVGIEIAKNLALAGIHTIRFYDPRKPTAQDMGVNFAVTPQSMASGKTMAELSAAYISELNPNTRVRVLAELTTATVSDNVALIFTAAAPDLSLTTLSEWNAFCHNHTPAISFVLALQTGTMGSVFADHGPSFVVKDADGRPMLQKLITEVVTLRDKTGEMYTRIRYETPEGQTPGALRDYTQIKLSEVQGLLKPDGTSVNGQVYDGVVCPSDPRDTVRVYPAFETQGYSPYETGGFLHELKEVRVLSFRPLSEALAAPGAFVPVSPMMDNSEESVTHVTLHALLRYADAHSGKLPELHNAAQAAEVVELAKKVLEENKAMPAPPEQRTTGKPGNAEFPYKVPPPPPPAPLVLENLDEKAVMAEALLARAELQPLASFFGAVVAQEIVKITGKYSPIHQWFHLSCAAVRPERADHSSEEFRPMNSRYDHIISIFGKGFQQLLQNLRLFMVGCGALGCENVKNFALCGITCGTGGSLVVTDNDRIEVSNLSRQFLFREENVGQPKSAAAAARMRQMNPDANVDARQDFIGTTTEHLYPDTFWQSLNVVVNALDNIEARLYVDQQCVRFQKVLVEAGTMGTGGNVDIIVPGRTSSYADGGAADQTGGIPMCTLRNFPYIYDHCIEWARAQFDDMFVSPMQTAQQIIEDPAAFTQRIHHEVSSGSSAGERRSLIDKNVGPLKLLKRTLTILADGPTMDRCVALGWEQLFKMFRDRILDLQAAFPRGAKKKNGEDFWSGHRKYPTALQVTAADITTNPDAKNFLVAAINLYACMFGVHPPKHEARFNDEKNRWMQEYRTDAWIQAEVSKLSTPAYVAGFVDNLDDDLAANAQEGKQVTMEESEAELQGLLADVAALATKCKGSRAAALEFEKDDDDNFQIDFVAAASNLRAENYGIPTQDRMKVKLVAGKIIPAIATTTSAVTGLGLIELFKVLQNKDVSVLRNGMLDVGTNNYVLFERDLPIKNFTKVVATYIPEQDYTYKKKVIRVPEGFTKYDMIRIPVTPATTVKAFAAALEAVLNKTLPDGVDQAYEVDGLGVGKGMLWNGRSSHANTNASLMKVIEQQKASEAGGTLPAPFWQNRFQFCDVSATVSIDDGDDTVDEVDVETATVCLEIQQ
Nature of the assay: Leishmania donovani Ubiquitin Activating Enzyme (LdE1). The class given is functional. As to conditions: 30 µM.

For assay [3], the target named is AMP-activated protein kinase, AMPK (Homo sapiens) (UniProt P54646+O43741+P54619+Q9UGJ0+Q9Y478+Q13131+Q9UGI9). Nature of the assay: AMP-dependent Kinase enzyme assay. An in vitro enzyme assay that detects ADP turnover that is directly proportional to AMPK activity. This uses naive AMPK that is activated during the assay with MK-8722. As to conditions: 30 µM. The format is functional.

The target of assay [4] is Sialic acid-binding Ig-like lectin 9 (Homo sapiens) (UniProt Q9Y336). The experiment in a line: Hs-Siglec9 ALPHAscreen SOP 20170721. As to conditions: 10 µM.
A further assay concerns Trypanosoma cruzi. The experiment in a line: Trypanosoma cruzi phosphomannomutase and mannose-1-phosphate guanylyltransferase assay. The format is functional. As to conditions: 10 µM.
The target in assay [5] is T2, Arginase-2, mitochondrial (Homo sapiens) (UniProt P78540).
T2 sequence (whole entry): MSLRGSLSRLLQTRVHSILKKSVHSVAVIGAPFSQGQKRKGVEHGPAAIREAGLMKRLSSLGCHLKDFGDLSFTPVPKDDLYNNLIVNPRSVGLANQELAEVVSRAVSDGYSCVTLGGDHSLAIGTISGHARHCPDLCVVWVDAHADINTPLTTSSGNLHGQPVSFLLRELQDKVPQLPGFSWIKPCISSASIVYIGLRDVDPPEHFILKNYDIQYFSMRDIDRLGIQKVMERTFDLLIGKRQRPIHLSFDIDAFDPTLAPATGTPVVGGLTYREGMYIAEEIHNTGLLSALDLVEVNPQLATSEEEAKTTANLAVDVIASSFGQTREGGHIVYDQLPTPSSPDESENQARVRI
Nature of the assay: in vitro enzyme assay to detect the production of urea directly proportional to the activity of Arginase II. Note: in the data most compounds retested in dose-response had high values. The format is functional. As to conditions: 33.3 µM.

Assay [6] has as its target T3, Proteasome subunit beta (Trypanosoma cruzi) (UniProt O96673).
T3 sequence (whole entry): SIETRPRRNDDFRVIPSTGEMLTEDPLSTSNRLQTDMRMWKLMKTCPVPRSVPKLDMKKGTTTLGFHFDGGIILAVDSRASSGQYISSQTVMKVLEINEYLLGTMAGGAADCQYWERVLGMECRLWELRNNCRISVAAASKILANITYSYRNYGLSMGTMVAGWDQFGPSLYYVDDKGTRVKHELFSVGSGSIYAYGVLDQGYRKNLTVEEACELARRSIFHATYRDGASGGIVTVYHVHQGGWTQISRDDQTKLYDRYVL
Nature of the assay: Trypanosoma cruzi proteasome chymotrypsin-like activity (TcProtChymo) assay. Note: in the data most compounds retested in dose-response had high values. As to conditions: 9.37 µM. The format is functional.

The next assay is filed under the species Homo sapiens. Nature of the assay: To identify inhibition of the IFN signalling (Jak-Stat) pathway via expression of an eGFP reporter gene under the control of an IFN-stimulated response element (ISRE) containing MxA promoter. As to conditions: 30 µM. The class given is functional.
The target of assay [7] is T4, Tyrosyl-tRNA synthetase, putative (Trypanosoma cruzi (strain CL Brener)) (UniProt Q4DSP6).
T4 sequence (whole entry): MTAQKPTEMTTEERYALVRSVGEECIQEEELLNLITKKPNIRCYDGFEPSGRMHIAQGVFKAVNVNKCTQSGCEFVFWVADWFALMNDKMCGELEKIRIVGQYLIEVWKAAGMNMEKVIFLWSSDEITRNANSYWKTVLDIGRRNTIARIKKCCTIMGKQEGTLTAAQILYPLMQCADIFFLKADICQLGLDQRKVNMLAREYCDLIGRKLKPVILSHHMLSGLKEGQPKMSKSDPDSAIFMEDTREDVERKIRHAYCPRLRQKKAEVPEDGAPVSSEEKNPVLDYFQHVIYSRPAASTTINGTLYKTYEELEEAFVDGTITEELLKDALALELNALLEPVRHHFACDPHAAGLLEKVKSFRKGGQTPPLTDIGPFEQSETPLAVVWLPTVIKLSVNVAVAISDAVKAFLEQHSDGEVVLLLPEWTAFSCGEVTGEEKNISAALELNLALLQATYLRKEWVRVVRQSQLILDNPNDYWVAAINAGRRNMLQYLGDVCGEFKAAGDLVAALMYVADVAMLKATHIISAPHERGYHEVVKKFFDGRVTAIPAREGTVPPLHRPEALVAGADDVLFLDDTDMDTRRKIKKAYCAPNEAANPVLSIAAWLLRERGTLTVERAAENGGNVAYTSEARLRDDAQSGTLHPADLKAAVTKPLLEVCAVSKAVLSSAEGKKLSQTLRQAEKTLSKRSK
Nature of the assay: Trypanosoma cruzi tyrosyl tRNA synthetase (TcYRS) _High Tyrosine SOP. Note: in the data most compounds retested in dose-response had high values. The class given is functional. As to conditions: 30 µM.

The target in assay [8] is T4, Tyrosyl-tRNA synthetase, putative (Trypanosoma cruzi (strain CL Brener)). The experiment in a line: Trypanosoma cruzi tyrosyl tRNA synthetase (TcYRS) SOP. The class given is functional. As to conditions: 30 µM.
In assay [9] the target is Chromo domain-containing protein 1 (Saccharomyces cerevisiae (strain ATCC 204508 / S288c) (Baker's yeast)) (UniProt P32657). The experiment in a line: ScCHD-1 Enzyme Inhibition Assay. Note: in the data most compounds retested in dose-response had high values. The format is functional. As to conditions: 30 µM.
Chromo domain-containing protein 1 (Saccharomyces cerevisiae (strain ATCC 204508 / S288c) (Baker's yeast)), sequence (P32657 whole entry, the tested form may be a part): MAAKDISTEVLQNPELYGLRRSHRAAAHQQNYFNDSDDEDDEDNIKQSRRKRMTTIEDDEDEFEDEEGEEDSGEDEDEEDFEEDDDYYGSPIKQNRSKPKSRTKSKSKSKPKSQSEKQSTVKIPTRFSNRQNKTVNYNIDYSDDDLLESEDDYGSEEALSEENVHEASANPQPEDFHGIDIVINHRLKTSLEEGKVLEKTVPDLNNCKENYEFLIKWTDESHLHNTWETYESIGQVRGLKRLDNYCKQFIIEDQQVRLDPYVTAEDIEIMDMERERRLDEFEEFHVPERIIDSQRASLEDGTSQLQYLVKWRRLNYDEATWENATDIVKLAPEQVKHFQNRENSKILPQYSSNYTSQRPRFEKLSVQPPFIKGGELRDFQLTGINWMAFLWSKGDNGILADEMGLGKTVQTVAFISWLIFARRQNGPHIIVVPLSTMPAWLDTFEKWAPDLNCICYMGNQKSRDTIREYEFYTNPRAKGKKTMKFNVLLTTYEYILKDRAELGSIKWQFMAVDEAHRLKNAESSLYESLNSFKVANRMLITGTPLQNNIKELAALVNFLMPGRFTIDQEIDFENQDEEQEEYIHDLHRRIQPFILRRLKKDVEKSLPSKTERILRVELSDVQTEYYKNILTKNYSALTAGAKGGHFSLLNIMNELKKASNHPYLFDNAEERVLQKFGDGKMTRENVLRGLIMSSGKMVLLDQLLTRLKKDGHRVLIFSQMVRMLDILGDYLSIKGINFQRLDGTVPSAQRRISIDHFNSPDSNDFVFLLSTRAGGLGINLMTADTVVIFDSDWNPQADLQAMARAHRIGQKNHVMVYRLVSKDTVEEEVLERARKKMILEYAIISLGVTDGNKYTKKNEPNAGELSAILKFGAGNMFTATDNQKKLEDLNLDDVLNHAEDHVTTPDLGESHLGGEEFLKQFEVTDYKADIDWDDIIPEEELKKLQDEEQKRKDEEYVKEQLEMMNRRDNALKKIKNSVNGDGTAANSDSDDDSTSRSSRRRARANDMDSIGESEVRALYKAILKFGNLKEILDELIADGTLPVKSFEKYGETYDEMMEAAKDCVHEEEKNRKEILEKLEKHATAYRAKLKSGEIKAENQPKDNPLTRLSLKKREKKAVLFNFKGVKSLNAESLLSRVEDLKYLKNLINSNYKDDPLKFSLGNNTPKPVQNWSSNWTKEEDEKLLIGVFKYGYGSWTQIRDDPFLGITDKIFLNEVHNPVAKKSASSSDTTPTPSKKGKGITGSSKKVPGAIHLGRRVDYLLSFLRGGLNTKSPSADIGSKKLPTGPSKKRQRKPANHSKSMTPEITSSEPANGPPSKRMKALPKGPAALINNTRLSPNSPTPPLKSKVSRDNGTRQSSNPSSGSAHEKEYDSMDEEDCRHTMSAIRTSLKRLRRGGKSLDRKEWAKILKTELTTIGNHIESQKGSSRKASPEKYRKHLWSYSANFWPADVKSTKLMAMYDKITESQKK

Sialic acid-binding Ig-like lectin 9 (Homo sapiens), sequence (Q9Y336 whole entry): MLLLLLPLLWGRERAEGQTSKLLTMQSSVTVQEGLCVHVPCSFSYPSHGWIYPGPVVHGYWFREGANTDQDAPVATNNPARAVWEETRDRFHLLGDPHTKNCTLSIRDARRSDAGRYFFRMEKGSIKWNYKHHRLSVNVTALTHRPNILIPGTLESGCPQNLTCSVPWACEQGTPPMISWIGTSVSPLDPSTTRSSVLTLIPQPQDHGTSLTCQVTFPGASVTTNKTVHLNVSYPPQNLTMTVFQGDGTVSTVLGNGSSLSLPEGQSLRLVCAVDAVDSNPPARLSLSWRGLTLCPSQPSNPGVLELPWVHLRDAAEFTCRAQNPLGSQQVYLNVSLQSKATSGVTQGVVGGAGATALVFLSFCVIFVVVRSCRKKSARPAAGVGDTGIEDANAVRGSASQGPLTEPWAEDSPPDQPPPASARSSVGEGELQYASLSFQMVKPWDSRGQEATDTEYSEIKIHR
Protein translocase subunit SecA (Escherichia coli (strain K12)), sequence (P10408 whole entry): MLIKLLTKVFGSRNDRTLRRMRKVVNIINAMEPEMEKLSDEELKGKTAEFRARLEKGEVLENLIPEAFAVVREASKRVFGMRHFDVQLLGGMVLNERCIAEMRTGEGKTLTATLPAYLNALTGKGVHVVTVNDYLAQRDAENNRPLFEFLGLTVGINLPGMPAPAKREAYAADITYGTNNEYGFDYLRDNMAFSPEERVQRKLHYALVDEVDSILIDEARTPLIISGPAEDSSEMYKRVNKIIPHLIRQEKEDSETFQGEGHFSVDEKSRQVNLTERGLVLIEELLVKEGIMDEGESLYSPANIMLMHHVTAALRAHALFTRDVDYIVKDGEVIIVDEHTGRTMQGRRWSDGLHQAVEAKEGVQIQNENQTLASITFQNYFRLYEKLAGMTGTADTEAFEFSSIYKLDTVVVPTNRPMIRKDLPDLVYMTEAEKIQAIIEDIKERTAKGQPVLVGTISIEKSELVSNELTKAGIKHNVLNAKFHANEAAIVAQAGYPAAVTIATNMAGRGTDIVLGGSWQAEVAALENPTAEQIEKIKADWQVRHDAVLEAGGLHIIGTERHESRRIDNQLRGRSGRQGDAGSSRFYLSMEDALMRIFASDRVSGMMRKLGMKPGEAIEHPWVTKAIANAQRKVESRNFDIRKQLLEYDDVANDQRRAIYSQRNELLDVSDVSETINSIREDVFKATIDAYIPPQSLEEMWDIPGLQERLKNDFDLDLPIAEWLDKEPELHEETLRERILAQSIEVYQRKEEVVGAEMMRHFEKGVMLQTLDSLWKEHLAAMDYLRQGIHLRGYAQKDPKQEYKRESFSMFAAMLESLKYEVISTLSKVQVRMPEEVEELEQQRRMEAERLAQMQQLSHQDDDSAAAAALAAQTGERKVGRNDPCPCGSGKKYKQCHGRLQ

`CNC(=O)c1cnc(/C=C/c2cc(OC)cc(OC)c2)s1`: the Percent Effect is -6.6% in [1]; -5.41% in assay [2]; -2.31% in assay [3]; 7.75% in [4]; -6.25% with Trypanosoma cruzi; 0.417% in [5]. Also, the Percent Effect in assay [6] was 21.4%; in the assay filed under Homo sapiens, 18.1%; in assay [7], 1.98%; in assay [8] it was -6.1%; in assay [9], -3.49%.
Consider `CC(=O)N1CCCN(C(=O)c2ccn(-c3cccc(Cl)c3)n2)CC1`, for which the Percent Effect was -2.55% in assay [1]; 15.6% in assay [2]; -0.208% in [3]; -4.72% in assay [4]; -4.31% in the assay on Trypanosoma cruzi; -1.42% in assay [5]. The Percent Effect in [6] was 12.8%; in the assay listed under Homo sapiens, 10.3%; in assay [7], 5.83%; in [8], 14.6%; in assay [9], -6%.
In the case of `Cc1noc(CN2Cc3ccccc3CC2c2nnc(C)o2)n1` (stereo unspecified), the Percent Effect was -3.16% in assay [1]; 5.2% in assay [2]; 6.26% in assay [3]; 12.5% in assay [4]; 3.23% with Trypanosoma cruzi; 1.9% in assay [5]. In addition, the Percent Effect in [6] worked out at 5.58%; in the assay listed under Homo sapiens, 8.44%; in assay [7] it was 2.86%; in assay [8], 7.06%; in assay [9] it was 3.28%.
For the compound `O=C(c1cccc2c1OCO2)N1CCCC1Cn1cccn1` (stereo unspecified), the Percent Effect is -4.17% in assay [1]; -2.6% in assay [2]; 1.97% in assay [3]; 4.11% in assay [4]; -1.47% in the assay on Trypanosoma cruzi; -1.9% in [5]. For the same compound, the Percent Effect in assay [6] was 6.55%; in the assay listed under Homo sapiens it was 14.8%; in assay [7], 3.81%; in [8], 9.41%; in [9], -8.43%.
For `COCCNC(=O)[C@H]1CN(Cc2scnc2C)C[C@H]2OCC[C@@H]12`, the Percent Effect in [1] was -3.71%; in [2], 5.48%; in assay [3] it was 0.0499%; in assay [4], 5.36%; in the assay on Trypanosoma cruzi, 3.77%; in assay [5] it was 1.2%. Besides, the Percent Effect in assay [6] was 1.11%; in the assay filed under Homo sapiens, 4.51%; in [7], 5.21%; in [8] it was 16.1%; in assay [9], 1.51%.
For `CN(C)C[C@H]1OC[C@@H]2CCN(C(=O)c3ccco3)C[C@@H]21`, the Percent Effect is -8.17% in assay [1]; -2.7% in assay [2]; -0.601% in assay [3]; -7.74% in [4]; -3.23% in the assay with Trypanosoma cruzi; 0.248% in assay [5]. The Percent Effect in [6] is -0.0858%; in the assay listed under Homo sapiens it was 11.6%; in assay [7], 1.07%; in assay [8] it was 3.7%; in [9], 0.795%.
For `O=C(Nc1nccs1)N(CCO)Cc1ccsc1`, the Percent Effect in assay [1] was -1.95%; in assay [2], 13.2%; in assay [3] it was -2.9%; in [4], -1.76%; in the assay on Trypanosoma cruzi it was 5.08%; in assay [5], -2.3%. Further, the Percent Effect is 11.5% in assay [6]; -0.668% in the assay filed under Homo sapiens; 8.33% in assay [7]; 29.3% in assay [8]; -13.6% in [9].
For the compound `Cc1ncc(CNC2CCCN(Cc3noc(C4CC4)n3)C2)s1` (stereo unspecified), the Percent Effect in assay [1] was -0.948%; in assay [2], 10.5%; in assay [3], 2.18%; in assay [4], 8.33%; in the assay with Trypanosoma cruzi, 3.01%; in assay [5] it was 2.3%. The Percent Effect in assay [6] is 10.2%; in the assay listed under Homo sapiens, 8.96%; in assay [7], 7.35%; in [8], 19.5%; in assay [9] it was -8.72%.
Turning to `COc1ncccc1NC(=O)N1CCC(CNC(C)=O)CC1`, the Percent Effect in assay [1] was -3.02%; in [2], 5.33%; in assay [3], -2.93%; in assay [4] it was 4.72%; with Trypanosoma cruzi, 3.02%; in [5], 3.12%. Moreover, the Percent Effect in [6] was 7.5%; in the assay filed under Homo sapiens it was 20.5%; in assay [7], 4.92%; in assay [8] it was 13.6%; in assay [9], -8%.
In the case of `Cc1cccnc1NC(=O)NC(C)Cn1cccn1` (stereo unspecified), the Percent Effect in assay [1] is -8.41%; in assay [2] it was 10.4%; in assay [3] it was 7.9%; in [4], 3.8%; with Trypanosoma cruzi, -5.62%; in assay [5] it was 1.78%. Also, the Percent Effect in assay [6] was 0.845%; in the assay listed under Homo sapiens it was 23.3%; in assay [7], 3.88%; in assay [8] it was 2.44%; in [9], -4.43%.
As for `O=c1[nH]c2nc(N3CCSCC3)ncc2c(=O)n1-c1cccc(F)c1`, the Percent Effect in [1] is -3.04%; in assay [2] it was 7.89%; in assay [3] it was 7.15%; in [4], -1.69%; in the assay with Trypanosoma cruzi, -1.46%; in assay [5], 5.92%. Moreover, the Percent Effect in assay [6] is 15.4%; in the assay filed under Homo sapiens it was 9.74%; in [7], 3.19%; in assay [8], 10.4%; in assay [9], -0.88%.
